The record followed here is the supplement of paper PMC10849652.

The full data set covers some 7,900 targets. This sample favours those with a hit. About 0.6% of all pairs of compound and target were hits. Values without a mark were called inactive.

Sequence of UniProt Q13257 (Q13257 whole entry, looked up): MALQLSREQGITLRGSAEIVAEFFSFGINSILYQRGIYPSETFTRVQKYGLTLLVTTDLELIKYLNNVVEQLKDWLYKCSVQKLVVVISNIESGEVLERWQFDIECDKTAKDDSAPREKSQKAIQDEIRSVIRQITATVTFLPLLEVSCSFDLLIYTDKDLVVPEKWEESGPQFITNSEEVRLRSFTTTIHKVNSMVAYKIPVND
Sequence of UniProt Q9HCC0 (Q9HCC0 whole entry, looked up): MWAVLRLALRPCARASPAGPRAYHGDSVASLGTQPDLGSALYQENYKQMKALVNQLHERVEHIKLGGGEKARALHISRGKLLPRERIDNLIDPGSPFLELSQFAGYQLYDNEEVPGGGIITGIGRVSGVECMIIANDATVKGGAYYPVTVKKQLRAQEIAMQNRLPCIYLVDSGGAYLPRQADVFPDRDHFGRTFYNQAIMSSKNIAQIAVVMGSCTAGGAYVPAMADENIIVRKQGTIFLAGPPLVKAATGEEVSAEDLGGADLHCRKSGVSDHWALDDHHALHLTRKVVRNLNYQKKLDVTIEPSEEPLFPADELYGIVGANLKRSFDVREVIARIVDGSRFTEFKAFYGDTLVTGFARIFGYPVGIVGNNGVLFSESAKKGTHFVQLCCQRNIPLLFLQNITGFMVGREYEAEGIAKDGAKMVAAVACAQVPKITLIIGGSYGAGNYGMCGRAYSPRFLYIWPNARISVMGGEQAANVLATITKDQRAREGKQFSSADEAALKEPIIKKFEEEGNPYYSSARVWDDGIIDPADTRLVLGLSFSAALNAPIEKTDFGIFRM
Sequence of UniProt Q8IVT5 (Q8IVT5 whole entry, looked up): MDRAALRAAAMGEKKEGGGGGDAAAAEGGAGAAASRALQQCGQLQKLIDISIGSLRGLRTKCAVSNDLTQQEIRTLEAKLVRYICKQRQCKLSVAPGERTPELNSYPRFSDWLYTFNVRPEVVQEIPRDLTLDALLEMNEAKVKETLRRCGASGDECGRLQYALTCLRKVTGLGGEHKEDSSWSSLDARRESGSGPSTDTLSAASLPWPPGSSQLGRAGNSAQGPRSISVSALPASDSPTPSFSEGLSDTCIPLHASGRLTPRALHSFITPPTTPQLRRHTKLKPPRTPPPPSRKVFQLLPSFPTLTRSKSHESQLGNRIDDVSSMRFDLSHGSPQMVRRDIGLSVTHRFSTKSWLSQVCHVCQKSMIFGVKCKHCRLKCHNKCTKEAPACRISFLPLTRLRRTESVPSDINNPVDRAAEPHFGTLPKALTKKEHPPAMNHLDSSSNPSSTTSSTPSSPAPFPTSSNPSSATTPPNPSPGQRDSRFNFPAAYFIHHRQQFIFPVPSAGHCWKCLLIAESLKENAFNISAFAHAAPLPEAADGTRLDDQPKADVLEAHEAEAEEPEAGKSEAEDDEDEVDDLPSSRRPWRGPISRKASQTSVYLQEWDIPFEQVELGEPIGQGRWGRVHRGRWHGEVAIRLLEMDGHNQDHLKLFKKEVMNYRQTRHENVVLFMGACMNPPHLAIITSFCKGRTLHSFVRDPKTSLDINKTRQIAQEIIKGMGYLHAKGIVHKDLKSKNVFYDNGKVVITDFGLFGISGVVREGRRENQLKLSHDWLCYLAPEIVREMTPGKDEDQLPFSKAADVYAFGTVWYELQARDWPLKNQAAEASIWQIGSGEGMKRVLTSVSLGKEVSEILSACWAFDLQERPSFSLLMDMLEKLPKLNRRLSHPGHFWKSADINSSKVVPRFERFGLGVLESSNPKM
Sequence of UniProt P22692 (P22692 whole entry, looked up): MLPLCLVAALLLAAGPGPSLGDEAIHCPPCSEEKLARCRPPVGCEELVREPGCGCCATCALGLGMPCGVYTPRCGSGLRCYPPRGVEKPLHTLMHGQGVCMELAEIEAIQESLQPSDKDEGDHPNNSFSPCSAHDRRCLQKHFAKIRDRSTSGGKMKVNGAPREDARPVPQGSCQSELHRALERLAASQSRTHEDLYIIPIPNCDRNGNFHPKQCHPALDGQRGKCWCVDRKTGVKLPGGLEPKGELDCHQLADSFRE
Sequence of UniProt P29966 (P29966 whole entry, looked up): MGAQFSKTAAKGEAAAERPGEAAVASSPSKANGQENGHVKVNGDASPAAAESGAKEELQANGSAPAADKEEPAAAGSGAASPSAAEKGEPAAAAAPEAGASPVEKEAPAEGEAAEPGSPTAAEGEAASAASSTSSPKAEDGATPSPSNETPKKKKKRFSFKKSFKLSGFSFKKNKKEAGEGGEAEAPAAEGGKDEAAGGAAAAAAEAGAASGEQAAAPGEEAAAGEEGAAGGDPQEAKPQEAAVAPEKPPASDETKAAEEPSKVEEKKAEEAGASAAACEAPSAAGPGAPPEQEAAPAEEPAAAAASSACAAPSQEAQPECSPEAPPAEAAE
Sequence of UniProt P49137 (P49137 whole entry, looked up): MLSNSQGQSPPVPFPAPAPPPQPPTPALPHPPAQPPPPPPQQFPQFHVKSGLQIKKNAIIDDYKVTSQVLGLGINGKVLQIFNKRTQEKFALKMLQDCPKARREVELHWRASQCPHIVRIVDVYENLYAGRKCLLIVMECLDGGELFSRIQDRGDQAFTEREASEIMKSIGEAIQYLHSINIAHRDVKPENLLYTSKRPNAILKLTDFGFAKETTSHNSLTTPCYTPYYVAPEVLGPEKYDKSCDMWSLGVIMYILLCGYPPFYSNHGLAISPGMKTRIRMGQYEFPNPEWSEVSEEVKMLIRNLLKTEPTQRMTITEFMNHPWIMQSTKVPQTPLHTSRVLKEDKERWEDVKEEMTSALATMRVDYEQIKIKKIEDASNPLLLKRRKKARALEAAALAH
Sequence of UniProt Q9UI26 (Q9UI26 whole entry, looked up): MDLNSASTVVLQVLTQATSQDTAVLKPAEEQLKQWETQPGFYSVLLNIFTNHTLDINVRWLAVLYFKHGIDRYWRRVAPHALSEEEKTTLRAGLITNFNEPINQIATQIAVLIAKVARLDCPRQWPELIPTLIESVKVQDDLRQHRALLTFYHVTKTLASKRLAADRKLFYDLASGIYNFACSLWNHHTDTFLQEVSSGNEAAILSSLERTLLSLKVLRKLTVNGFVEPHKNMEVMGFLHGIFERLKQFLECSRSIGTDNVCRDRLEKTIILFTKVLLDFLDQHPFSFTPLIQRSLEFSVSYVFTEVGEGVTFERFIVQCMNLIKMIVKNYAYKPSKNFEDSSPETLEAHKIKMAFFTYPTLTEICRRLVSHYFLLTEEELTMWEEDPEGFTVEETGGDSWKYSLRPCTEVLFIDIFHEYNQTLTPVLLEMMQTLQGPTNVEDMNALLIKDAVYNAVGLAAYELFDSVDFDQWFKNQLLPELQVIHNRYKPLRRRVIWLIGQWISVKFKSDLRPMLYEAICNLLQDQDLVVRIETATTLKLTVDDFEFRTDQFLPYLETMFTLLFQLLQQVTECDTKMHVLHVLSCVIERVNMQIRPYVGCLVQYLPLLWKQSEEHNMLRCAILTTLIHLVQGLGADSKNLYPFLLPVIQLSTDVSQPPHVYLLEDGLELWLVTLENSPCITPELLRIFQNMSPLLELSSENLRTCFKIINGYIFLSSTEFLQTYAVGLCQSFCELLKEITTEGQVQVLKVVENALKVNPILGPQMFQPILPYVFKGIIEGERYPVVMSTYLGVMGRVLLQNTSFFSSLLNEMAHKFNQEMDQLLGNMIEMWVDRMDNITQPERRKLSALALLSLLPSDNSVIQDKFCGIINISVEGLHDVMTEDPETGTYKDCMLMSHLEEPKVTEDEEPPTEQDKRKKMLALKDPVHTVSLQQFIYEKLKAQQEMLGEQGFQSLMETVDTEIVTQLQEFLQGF
Sequence of UniProt Q6P1A2 (Q6P1A2 whole entry, looked up): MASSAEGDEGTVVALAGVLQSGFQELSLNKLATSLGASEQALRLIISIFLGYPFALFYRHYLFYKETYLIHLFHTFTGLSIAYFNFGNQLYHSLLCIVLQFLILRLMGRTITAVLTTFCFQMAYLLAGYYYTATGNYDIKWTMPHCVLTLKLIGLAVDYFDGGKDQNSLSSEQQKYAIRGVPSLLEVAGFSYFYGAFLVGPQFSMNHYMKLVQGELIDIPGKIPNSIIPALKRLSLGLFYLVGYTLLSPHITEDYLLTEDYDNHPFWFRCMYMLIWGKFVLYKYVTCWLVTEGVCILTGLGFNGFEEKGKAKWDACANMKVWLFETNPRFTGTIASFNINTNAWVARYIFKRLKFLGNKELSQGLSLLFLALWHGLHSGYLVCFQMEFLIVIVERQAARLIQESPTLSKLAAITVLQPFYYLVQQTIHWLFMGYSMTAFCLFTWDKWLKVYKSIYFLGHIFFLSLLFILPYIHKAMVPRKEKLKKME
Sequence of UniProt Q7L2J0 (Q7L2J0 whole entry, looked up): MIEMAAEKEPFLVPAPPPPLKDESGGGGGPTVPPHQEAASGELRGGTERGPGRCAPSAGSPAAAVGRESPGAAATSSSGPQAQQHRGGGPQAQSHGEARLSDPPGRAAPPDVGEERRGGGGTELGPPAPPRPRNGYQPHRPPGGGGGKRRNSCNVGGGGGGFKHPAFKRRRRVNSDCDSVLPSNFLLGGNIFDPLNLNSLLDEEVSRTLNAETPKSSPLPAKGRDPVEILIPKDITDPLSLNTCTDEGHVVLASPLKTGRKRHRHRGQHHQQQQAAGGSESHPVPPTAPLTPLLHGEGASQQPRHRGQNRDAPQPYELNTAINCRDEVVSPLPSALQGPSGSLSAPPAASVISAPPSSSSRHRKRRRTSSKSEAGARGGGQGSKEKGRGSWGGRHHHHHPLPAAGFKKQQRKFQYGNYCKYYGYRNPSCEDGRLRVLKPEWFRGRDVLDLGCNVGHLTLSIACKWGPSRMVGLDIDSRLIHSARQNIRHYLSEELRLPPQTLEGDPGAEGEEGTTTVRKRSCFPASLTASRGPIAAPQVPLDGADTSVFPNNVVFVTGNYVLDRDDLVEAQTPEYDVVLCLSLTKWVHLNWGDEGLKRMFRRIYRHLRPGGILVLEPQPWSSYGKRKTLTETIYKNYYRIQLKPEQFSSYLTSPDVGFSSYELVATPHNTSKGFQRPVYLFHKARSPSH
Sequence of UniProt P14174 (P14174 whole entry, looked up): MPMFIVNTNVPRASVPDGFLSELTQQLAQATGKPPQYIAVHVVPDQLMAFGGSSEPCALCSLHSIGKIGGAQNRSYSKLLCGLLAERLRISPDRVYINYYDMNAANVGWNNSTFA

Compound in one assay: C[C@@H]1COCCN1C2=NC(=NC(=C2)C3(CC3)S(=O)(=O)C)C4=C5C=CNC5=CC=C4
Description: log2 fold change, soluble protein after heating vs DMSO (PISA); higher = thermal stabilisation; K562 cells, 10 uM, 30 min; active = over 0.2 and 3.5 SD of the protein, either way, in both replicates (recomputed). The method, boiled down:
(§1)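 Quantification of soluble protein used TMTpro 16plex LC-MS/MS, with channel sums equalised. Samples were the supernatant after 21,000xg for 90 min of pooled aliquots from K562 cells (2×10^6 cells/mL) treated with 10 μM compound for 30 min, heated for 3 min over 48°C-58°C, and extracted in PBS with 0.5% NP-40 at 4°C. Values, from duplicates, describe thermal stability against control samples on a log2 fold-change scale.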
Take MIEF1 (UniProt Q9NQG6): the log2 fold change is -0.005.

LDAH isoform 2 (UniProt Q9H6V9): the log2 fold change was 0.064.

Turning to MAPKAPK2 (UniProt P49137), the log2 fold change was 0.035.

Take LIAS (UniProt O43766): the log2 fold change is 0.039.

Regarding MFSD5 isoform 2 (UniProt Q6N075), the log2 fold change is -0.04.

As to LARP4B (UniProt Q92615), the log2 fold change is -0.121.

LAMP2 (UniProt P13473): the log2 fold change is 0.006.

Take MAGEC2 (UniProt Q9UBF1): the log2 fold change was 0.009.

IGFBP4 (UniProt P22692): the log2 fold change is 0.022.

As to ILF3 isoform 7 (UniProt Q12906), the log2 fold change is -0.181.

For LTV1 (UniProt Q96GA3), the log2 fold change is -0.189.

For MICU2 (UniProt Q8IYU8), the log2 fold change is -0.026.

In the case of MCUR1 (UniProt Q96AQ8), the log2 fold change was 0.1.

Turning to KDM1A isoform 2 (UniProt O60341), the log2 fold change is 0.018.

Consider LEMD2 (UniProt Q8NC56), for which the log2 fold change was 0.084.

For LRRFIP1 (UniProt Q32MZ4), the log2 fold change was 0.

LPIN1 isoform 7 (UniProt Q14693): the log2 fold change is -0.034.

Take MFN1 (UniProt Q8IWA4): the log2 fold change is 0.027.

Consider KIF1B isoform 4 (UniProt O60333), for which the log2 fold change is 0.048.

With MFGE8 (UniProt Q08431), the log2 fold change was -0.129.

MCCC2 (UniProt Q9HCC0): the log2 fold change was 0.027.

For the target MICU1 isoform 3 (UniProt Q9BPX6), the log2 fold change is -0.101.

Turning to LARP1 (UniProt Q6PKG0), the log2 fold change was -0.172.

Regarding MEPCE (UniProt Q7L2J0), the log2 fold change is 0.03.

Take MAD2L1 (UniProt Q13257): the log2 fold change is 0.092.

Take KCTD2 (UniProt Q14681): the log2 fold change was -0.047.

As for LYPLA2 (UniProt O95372), the log2 fold change is 0.299.

Consider INPP5B (UniProt P32019), for which the log2 fold change was -0.02.

In the case of IPO11 isoform 2 (UniProt Q9UI26), the log2 fold change is -0.015.

MARCKS (UniProt P29966): the log2 fold change is -0.042.

Consider KIF2C (UniProt Q99661), for which the log2 fold change was -0.028.

As for LPCAT3 (UniProt Q6P1A2), the log2 fold change is 0.171.

For the target KTN1 (UniProt Q86UP2), the log2 fold change was -0.028.

Consider MIF (UniProt P14174), for which the log2 fold change was 0.111.

LUC7L3 (UniProt O95232): the log2 fold change was -0.022.

Take LUC7L (UniProt Q9NQ29): the log2 fold change was -0.033.

For KPNA1 (UniProt P52294), the log2 fold change was -0.029.

For the target KSR1 (UniProt Q8IVT5), the log2 fold change was 0.036.

In the case of MAP2K2 (UniProt P36507), the log2 fold change is 0.069.

Compound in a further assay: C[C@H](C1=CC=C(C=C1)C(=O)NC2=C3C=CNC3=NC=C2)N
The description is as above. A digest of the protocol:
as §1
On to MIEF1 (UniProt Q9NQG6), for which the log2 fold change was -0.046.

On to LDAH isoform 2 (UniProt Q9H6V9), for which the log2 fold change is -0.035.

MAPKAPK2 (UniProt P49137): the log2 fold change is -0.019.

Regarding LIAS (UniProt O43766), the log2 fold change was 0.075.

For MFSD5 isoform 2 (UniProt Q6N075), the log2 fold change was -0.046.

Regarding LARP4B (UniProt Q92615), the log2 fold change is 0.104.

In the case of LAMP2 (UniProt P13473), the log2 fold change was -0.051.

Consider MAGEC2 (UniProt Q9UBF1), for which the log2 fold change is 0.081.

For the target IGFBP4 (UniProt P22692), the log2 fold change is -0.114.

With ILF3 isoform 7 (UniProt Q12906), the log2 fold change is 0.286.

As to LTV1 (UniProt Q96GA3), the log2 fold change was 0.294.

For MICU2 (UniProt Q8IYU8), the log2 fold change is 0.108.

Consider MCUR1 (UniProt Q96AQ8), for which the log2 fold change was 0.044.

Take KDM1A isoform 2 (UniProt O60341): the log2 fold change is -0.011.

Take LEMD2 (UniProt Q8NC56): the log2 fold change is -0.057.

Take LRRFIP1 (UniProt Q32MZ4): the log2 fold change is 0.025.

For LPIN1 isoform 7 (UniProt Q14693), the log2 fold change is 0.031.

In the case of MFN1 (UniProt Q8IWA4), the log2 fold change was -0.063.

Consider KIF1B isoform 4 (UniProt O60333), for which the log2 fold change is 0.035.

Regarding MFGE8 (UniProt Q08431), the log2 fold change is 0.087.

On to MCCC2 (UniProt Q9HCC0), for which the log2 fold change is -0.053.

MICU1 isoform 3 (UniProt Q9BPX6): the log2 fold change was 0.023.

In the case of LARP1 (UniProt Q6PKG0), the log2 fold change was 0.134.

For MEPCE (UniProt Q7L2J0), the log2 fold change was -0.005.

For MAD2L1 (UniProt Q13257), the log2 fold change is -0.004.

Turning to KCTD2 (UniProt Q14681), the log2 fold change was 0.511.

Take LYPLA2 (UniProt O95372): the log2 fold change is -0.08.

On to INPP5B (UniProt P32019), for which the log2 fold change is 0.042.

Regarding IPO11 isoform 2 (UniProt Q9UI26), the log2 fold change is -0.082.

For MARCKS (UniProt P29966), the log2 fold change was -0.191.

Turning to KIF2C (UniProt Q99661), the log2 fold change was 0.012.

With LPCAT3 (UniProt Q6P1A2), the log2 fold change was 0.006.

KTN1 (UniProt Q86UP2): the log2 fold change is 0.122.

In the case of MIF (UniProt P14174), the log2 fold change was -0.048.

For LUC7L3 (UniProt O95232), the log2 fold change was -0.219 (active).

With LUC7L (UniProt Q9NQ29), the log2 fold change was -0.001.

For the target KPNA1 (UniProt P52294), the log2 fold change is 0.084.

For KSR1 (UniProt Q8IVT5), the log2 fold change was 0.047.

With MAP2K2 (UniProt P36507), the log2 fold change was -0.052.
